This is an account of results in the supplement of paper PMC6555819.

One assay concerns PPARg:RXRa IVT, anti-PPARg (NR concentration 270 nM, RXRa partner concentration 90 nM). Nature of the assay: PBM binding z-score (relative to random genomic background probes); higher = stronger binding; sequences stand for … in GC…GCGATTGACAGCGTAGAATGAAGG
The procedure, abridged:
(§1)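 Binding z-scores were set against random background probes. The data came from custom Agilent 4×180K protein-binding microarrays carrying double-stranded probes with 34-nt variable regions, incubated 1 h with ligand-free nuclear receptor dimers. Partner-specific antibodies detected binding, and scanned fluorescence was regression-normalized.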
TCTTGTAGATCAAGCAGGTTAGGAAAGCCTGAGT had a PBM binding z-score of 0.595.

The sequence ATCTCTAGGTAGAGTTCAGTGAAAGATCGATAGA showed a PBM binding z-score of 0.789.

Sequence GCTTGTAGAGCAAGGTTAAGAAAGACTAAGCTAA came in with a PBM binding z-score of 1.72.

Take CAAACTAGGTCAAATGTCAAAGTCGAGCCAACCA: the PBM binding z-score worked out at 8.6.

TCATATAGGTATAGGTGAAAGTCGAACGATATGA: the PBM binding z-score was 1.55.

Sequence CAAACTAGGTCAAGAGATCAAAGTCCGCTTCCCG yielded a PBM binding z-score of 8.28.

CCTGCTAGGTCAATCGTCAGCTAAAGCAGCTCGC showed a PBM binding z-score of 3.19.

With CGTCAAAGTTCAAGGTAACGTGACAGAAAGCAGC, the PBM binding z-score came out at 2.15.

On to ATCGAAACGTCGAGGTGAGTATAGAGAAAGGGAA, for which the PBM binding z-score was 0.225.

AGCGAAAGGTCGTGAGGTGAGTATACAGAAAGGC: the PBM binding z-score is 2.63.

As to CGAACTAGGGCATTGACAGGACAGTGAATAGTAA, the PBM binding z-score came to 6.53.

In turn, CGGACTGGGGCAAGGTTACCATAACGCACAGCCA returned a PBM binding z-score of 5.59.

In turn, AGCATGAGGTTACCAAAGATCAGGGAAACGCTTG yielded a PBM binding z-score of 0.996.

For CTAGCAAGGTGAACAAGGTCGTTGATTACTATTC, the PBM binding z-score was found to be 2.56.

In turn, CTACTAAGGTGAACAAGGTCGTTGATTACTATTC registered a PBM binding z-score of 3.07.

CGTCCAAGGTCAAAGTTCAGTGAAGAGATGACGG gave a PBM binding z-score of 5.08.

With TCTTGTAGATCAATAGAGGGTAAGAAAGTGCGCT, the PBM binding z-score was found to be 0.858.

In turn, ATCGAAAGGTCGTGAGGTGCGTATACAGAAAGGC came in with a PBM binding z-score of 1.75.

For CCTATTAGTTGAGCATAAGGGCAACCGAAGCTCG, the PBM binding z-score is 0.0681.

Take TCTTGTAGATCAACAGGAGGTTAAAAAAGATCGA: the PBM binding z-score was 0.996.

TGAATGAGGTTAAAGTTCAGGGAACGTGGCGTCG came in with a PBM binding z-score of 5.08.

In turn, ATCTCTAGGTAAGACTCAATTCAGTGAAGAACGC had a PBM binding z-score of 0.919.

Turning to AGTCAAAGTTCATCTAGGTAACGTATGATATGCT, the PBM binding z-score was 3.88.

For the sequence GCTATTAGTAGAAAGGGCAACCGAATGATTCTCG, the PBM binding z-score turned out to be 0.803.

ATCCAAAGGTCGAAGGTGAGTATACCCACCCGAA: the PBM binding z-score was found to be 2.51.

For TGAATGAGGTTATATGATCAGGGAACGTTGCAAA, the PBM binding z-score is 1.63.

Regarding CCTAGTTGGTCAGAAGGTCACACACCGGATATGA, the PBM binding z-score came out at 2.85.

As for ATCTCTAGGTAAAAGTTCAGTGAATCCCGAGGAT, the PBM binding z-score was found to be 3.82.

In turn, TCGAGTAGGTTAGTTGGGGCATTCAGCCAACATA showed a PBM binding z-score of 1.73.

The sequence TCTGCTAGGTCAGTTGGTCAGCTATCGAGCTGCC displayed a PBM binding z-score of 3.27.

For ACAGACAGGTGATGATGGTAACTCAGGCTATCAT, the PBM binding z-score was 0.395.

With TAGCATAGGTCATTGGGCCAGTATAGTACGCATC, the PBM binding z-score stood at 3.4.

In turn, CCTACTTGGCCAAGGTCATTGATCAGTCAAAGCA showed a PBM binding z-score of 2.08.

On to CCAGACAGGTGAGAAGGTCACTCAGCCTCGATTA, for which the PBM binding z-score came out at 2.14.

Consider ACTAGTAGTTGACTTAGGGCAACCGATACGACGC, for which the PBM binding z-score was 0.335.

In the case of ATCTCTAGGTAAGACTCAGTTCAGTGACGAACGC, the PBM binding z-score stood at 1.36.

For the sequence ATATATAGGTTATCGGGTCATTCAGTTTGCGCAT, the PBM binding z-score was 7.39.

Sequence AGTCAATGTTCACTAGGTAACGTAAGATTCAGCT gave a PBM binding z-score of 2.92.

The sequence ACTACTTGGTCAGCTGAGGTCACACACAATTCGG gave a PBM binding z-score of 2.81.

With TCTCTGAGGACACGAAAGGTCAGAGCTCGACATC, the PBM binding z-score worked out at 2.12.

The subject of a further assay is PPARg DBDmut:RXRa IVT, anti-PPARg (DBD mutation: PPARg1 K132A/R137A, NR concentration 270 nM, RXRa partner concentration 90 nM). The description is as above. The procedure, abridged: as §1
TCTTGTAGATCAAGCAGGTTAGGAAAGCCTGAGT: the PBM binding z-score came out at 0.172.

ATCTCTAGGTAGAGTTCAGTGAAAGATCGATAGA returned a PBM binding z-score of 1.33.

As for GCTTGTAGAGCAAGGTTAAGAAAGACTAAGCTAA, the PBM binding z-score was -0.693.

CAAACTAGGTCAAATGTCAAAGTCGAGCCAACCA: the PBM binding z-score was found to be 1.94.

On to TCATATAGGTATAGGTGAAAGTCGAACGATATGA, for which the PBM binding z-score was 0.818.

In turn, CAAACTAGGTCAAGAGATCAAAGTCCGCTTCCCG had a PBM binding z-score of 2.03.

CCTGCTAGGTCAATCGTCAGCTAAAGCAGCTCGC: the PBM binding z-score was -0.719.

Turning to CGTCAAAGTTCAAGGTAACGTGACAGAAAGCAGC, the PBM binding z-score came out at 0.0239.

As for ATCGAAACGTCGAGGTGAGTATAGAGAAAGGGAA, the PBM binding z-score was 0.306.

AGCGAAAGGTCGTGAGGTGAGTATACAGAAAGGC gave a PBM binding z-score of 0.478.

Consider CGAACTAGGGCATTGACAGGACAGTGAATAGTAA, for which the PBM binding z-score was 1.42.

The sequence CGGACTGGGGCAAGGTTACCATAACGCACAGCCA came in with a PBM binding z-score of 0.588.

Take AGCATGAGGTTACCAAAGATCAGGGAAACGCTTG: the PBM binding z-score came to 0.0724.

As to CTAGCAAGGTGAACAAGGTCGTTGATTACTATTC, the PBM binding z-score turned out to be 0.0933.

On to CTACTAAGGTGAACAAGGTCGTTGATTACTATTC, for which the PBM binding z-score was 0.656.

For CGTCCAAGGTCAAAGTTCAGTGAAGAGATGACGG, the PBM binding z-score worked out at 0.409.

TCTTGTAGATCAATAGAGGGTAAGAAAGTGCGCT had a PBM binding z-score of 0.311.

Consider ATCGAAAGGTCGTGAGGTGCGTATACAGAAAGGC, for which the PBM binding z-score amounted to 0.734.

On to CCTATTAGTTGAGCATAAGGGCAACCGAAGCTCG, for which the PBM binding z-score is -0.0638.

Sequence TCTTGTAGATCAACAGGAGGTTAAAAAAGATCGA showed a PBM binding z-score of 0.773.

Turning to TGAATGAGGTTAAAGTTCAGGGAACGTGGCGTCG, the PBM binding z-score was 1.25.

With ATCTCTAGGTAAGACTCAATTCAGTGAAGAACGC, the PBM binding z-score came out at 0.318.

Regarding AGTCAAAGTTCATCTAGGTAACGTATGATATGCT, the PBM binding z-score was 1.48.

In turn, GCTATTAGTAGAAAGGGCAACCGAATGATTCTCG had a PBM binding z-score of 0.319.

ATCCAAAGGTCGAAGGTGAGTATACCCACCCGAA gave a PBM binding z-score of 0.413.

Sequence TGAATGAGGTTATATGATCAGGGAACGTTGCAAA yielded a PBM binding z-score of 0.22.

In turn, CCTAGTTGGTCAGAAGGTCACACACCGGATATGA returned a PBM binding z-score of 1.32.

ATCTCTAGGTAAAAGTTCAGTGAATCCCGAGGAT returned a PBM binding z-score of 1.42.

Take TCGAGTAGGTTAGTTGGGGCATTCAGCCAACATA: the PBM binding z-score was -0.651.

In the case of TCTGCTAGGTCAGTTGGTCAGCTATCGAGCTGCC, the PBM binding z-score was 0.301.

With ACAGACAGGTGATGATGGTAACTCAGGCTATCAT, the PBM binding z-score was -0.375.

The sequence TAGCATAGGTCATTGGGCCAGTATAGTACGCATC showed a PBM binding z-score of 0.78.

Regarding CCTACTTGGCCAAGGTCATTGATCAGTCAAAGCA, the PBM binding z-score was -0.0462.

Take CCAGACAGGTGAGAAGGTCACTCAGCCTCGATTA: the PBM binding z-score was -0.281.

ACTAGTAGTTGACTTAGGGCAACCGATACGACGC registered a PBM binding z-score of 0.301.

Regarding ATCTCTAGGTAAGACTCAGTTCAGTGACGAACGC, the PBM binding z-score turned out to be 0.803.

With ATATATAGGTTATCGGGTCATTCAGTTTGCGCAT, the PBM binding z-score was 3.48.

For AGTCAATGTTCACTAGGTAACGTAAGATTCAGCT, the PBM binding z-score amounted to 1.08.

For ACTACTTGGTCAGCTGAGGTCACACACAATTCGG, the PBM binding z-score is 0.583.

Sequence TCTCTGAGGACACGAAAGGTCAGAGCTCGACATC registered a PBM binding z-score of 0.453.
